The list is not random: actives were taken first. Their share in the collection is about 19%.
TDP1 cell noCPT = qHTS for Inhibitors of human tyrosyl-DNA phosphodiesterase 1 (TDP1): qHTS in cells in absence of CPT. DT40 Tdp1-/- hTDP1 cells, no CPT, ATP luminescence, 48 h. Potency, µM (series often up to 46.2 µM), usual class: inhibitors. 420,000 tested, 15% active; note: nearly all actives have a fitted effect of over 55% in size
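DT40 Tdp1-/-;hTDP1 cells, no CPT (DMSO vehicle only), 400 cells/well; compounds pin-transferred; ≥48 hr, 37 °C; CellTiter-Glo 30 min RT dark, luminescence read.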
HT1080NT lethal = kills 2HG-producing HT-1080-NT fibrosarcoma cells; HT-1080-NT fibrosarcoma viability, CellTiter-Glo ATP luminescence, 48 h; AID 686970; Potency, µM (highest dose often 46.1 µM), actives largely listed as cytotoxic; 360,000 tested, 1.6% active;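 note: NT is the 2HG producing partner of a matched IDH1 knockdown line; nearly all actives have a fitted effect of over 55% in size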
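Toxicity toward the 2HG-producing NT line was scored as %Activity, normalised to DMSO and no-cell wells, from CellTiter-Glo luminescence after 48 hours' treatment.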
IL-1B inflam inh = inflammasome signaling inhibition, IL-1 beta readout; THP-1 LPS/ATP IL-1B secretion, AlphaLISA, 16 h; stronger effect = lower value; activity change, % at 57.5 µM; 360,000 tested, 4.7% active; in the data active = activity change below about -50%; inconclusive = mostly about -30% to -49%
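THP-1 cells pretreated 1 hr with compounds (up to 57.5 uM final), then stimulated with LPS (250 ng/mL final) plus ATP (1.25 mM final); secreted IL-1B measured by AlphaLISA after 16 hr, decreased signal indicating inhibition.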
DT40 TDP1 CPT = growth inhibition of DT40 Tdp1-/-;hTDP1 cells with camptothecin (screen for TDP1 inhibitors) | chicken DT40 Tdp1-/-;hTDP1 cells + 20 nM CPT, ATP luminescence, 48 h | Potency, µM (titrated, usually from 46.2 µM), usual class: inhibitors | 420,000 tested, 12% active | AID 686979; note: nearly all actives have a fitted effect of over 55% in size
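Chicken DT40 Tdp1-/- cells complemented with human TDP1, 400 cells/well, exposed to compounds plus 20 nM camptothecin for at least 48 h at 37 C; viability read as ATP content by CellTiter-Glo luminescence.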
HT1080 IDH1KD tx = kills HT-1080 cells with IDH1 knockdown; HT-1080 IDH1 knockdown viability, ATP luminescence, 48 h; Potency, µM (titrated, usually from 46.1 µM), most hits filed as cytotoxic; 360,000 tested, 2% active
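% activity derives from luminescence (CellTiter-Glo), normalised to DMSO and no-cell wells. HT-1080-IDH1KD cells, 750/well, had 48 h compound exposure at 37 °C.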
A number is an active result; [ ] = dose if it differs, or a comment. Unless noted, calls come from the whole dose curve; as a rule, active = well fitted curve in the direction sought with a large enough effect; inconclusive = small, poorly fitted or top-dose-only effect, or another doubt; inactive = no such curve, though single readings can be large; an effect the other way counts as inactive or inconclusive.

Screening CC[C@@H](O)C[C@H]1CCC[C@@]2(C[C@@H]3OC(=O)/C=C/[C@@](C)(O)[C@@H](O)[C@H](C)[C@@H](O)[C@H](OC4CCC(N(C)C)C(C)O4)[C@@H](O)[C@](C)(O)CCCCC/C=C/[C@@H]4CC(C)(C)O[C@@]4(O)C[C@H](O2)[C@H]3C)O1 (some centres undefined) returned TDP1 cell noCPT 0.146µM, HT1080NT lethal inactive, IL-1B inflam inh -56.2, DT40 TDP1 CPT 0.0164µM and HT1080 IDH1KD tx inconclusive.
For CO/C=C(/C(=O)OC)c1ccccc1Oc1cc(Oc2ccccc2C#N)ncn1 the results were TDP1 cell noCPT 0.22µM and DT40 TDP1 CPT 0.24µM.
Screening COc1ccc(/C=C/C(=O)N2CC3C[C@@H](C2)Cn2c3cccc2=O)cc1OC returned TDP1 cell noCPT inactive[9.04 µM] and DT40 TDP1 CPT inactive[9.04 µM].
For Cc1cc(NC(=O)CCC(=O)N2CCC3(CC2)OCCO3)no1 the results were TDP1 cell noCPT inactive, HT1080NT lethal inactive, IL-1B inflam inh inactive, DT40 TDP1 CPT inactive and HT1080 IDH1KD tx inactive.
CCCCCN(C)CCC(O)(P(=O)(O)O)P(=O)(O)O was read as TDP1 cell noCPT inactive and DT40 TDP1 CPT inactive.
`CC(C(=O)OC1CC2CCC(C1)N2C)c1ccc(Br)cc1` (centres undefined) gave TDP1 cell noCPT 16µM and DT40 TDP1 CPT 21µM.
`CC1Cc2ccccc2CN1` (centres undefined) gave TDP1 cell noCPT inactive and DT40 TDP1 CPT inactive.
COP(=O)(NC(C)=O)SC (centres undefined) was read as TDP1 cell noCPT inactive, HT1080NT lethal inactive, IL-1B inflam inh inactive, DT40 TDP1 CPT inactive and HT1080 IDH1KD tx inactive.
Cc1ccc(N=Nc2c(O)[nH]c(=O)[nH]c2=O)c([N+](=O)[O-])c1 was read as TDP1 cell noCPT inactive, HT1080NT lethal inactive, IL-1B inflam inh inactive, DT40 TDP1 CPT inactive and HT1080 IDH1KD tx inactive.
Screening CC(=NCCN1CCCCC1)c1c(O)n(-c2ccccc2)c(=O)[nH]c1=O returned TDP1 cell noCPT inactive, HT1080NT lethal inactive, IL-1B inflam inh inactive, DT40 TDP1 CPT inactive and HT1080 IDH1KD tx inactive.
Screening Cn1cccc1CNCCc1ccccc1F returned TDP1 cell noCPT inactive, HT1080NT lethal inactive, IL-1B inflam inh inactive, DT40 TDP1 CPT inconclusive and HT1080 IDH1KD tx inactive.
For CCOC(=O)CNC(=O)CNC(=O)c1nn(-c2ccc(OC)c(Cl)c2)c(=O)c2ccccc12 the results were TDP1 cell noCPT inactive, HT1080NT lethal inactive, IL-1B inflam inh inactive, DT40 TDP1 CPT inconclusive and HT1080 IDH1KD tx inactive.
`CC(C)S(=O)(=O)N1Cc2ccccc2-n2nncc2C1` gave TDP1 cell noCPT inactive, HT1080NT lethal inactive, IL-1B inflam inh inactive, DT40 TDP1 CPT inactive and HT1080 IDH1KD tx inactive.
`CC(C)NC(=O)N1CCC2(CCNCC2)CC1` gave TDP1 cell noCPT inactive and DT40 TDP1 CPT inactive.
Screening CCOP(=O)(OCC)C(O)c1cccc([N+](=O)[O-])c1 (centres undefined) returned TDP1 cell noCPT inactive, HT1080NT lethal inactive, IL-1B inflam inh inactive, DT40 TDP1 CPT inactive and HT1080 IDH1KD tx inactive.
Screening CCOC(=O)c1ccc(N2C(=O)c3n[nH]c(-c4cccs4)c3C2c2ccc(Cl)cc2Cl)cc1 (centres undefined) returned TDP1 cell noCPT 18µM and DT40 TDP1 CPT inconclusive.
For CC(NCc1ccc(Cl)c(Cl)c1)C(O)c1ccccc1 (centres undefined) the results were TDP1 cell noCPT inconclusive, HT1080NT lethal inconclusive, IL-1B inflam inh inconclusive, DT40 TDP1 CPT 16µM and HT1080 IDH1KD tx inconclusive.
CCOC(=O)[C@]12Cc3ccccc3[C@H]1N(C(C)C)C(=O)c1cc(OC)ccc12 was read as TDP1 cell noCPT 15µM, HT1080NT lethal inconclusive, IL-1B inflam inh -116, DT40 TDP1 CPT 23µM and HT1080 IDH1KD tx 16µM.
For C#CC[N+]1(C)C2CCC1CC(O)C2 (centres undefined) the results were TDP1 cell noCPT inactive, HT1080NT lethal inactive, IL-1B inflam inh inactive, DT40 TDP1 CPT inconclusive and HT1080 IDH1KD tx inactive.
For COc1ccc(CN2CCN(C(=O)Cn3c(=O)oc4cc(Cl)ccc43)CC2)c(OC)c1OC the results were TDP1 cell noCPT inconclusive, HT1080NT lethal inactive, IL-1B inflam inh inactive, DT40 TDP1 CPT 10µM and HT1080 IDH1KD tx inactive.

Screening data from PubChem BioAssay.
